The source of these data is PubChem BioAssay (EPA / NIEHS).

Experiment [1] can be described thus: BSK_hDFCGF_SRB: Viability Assessment in the BioMAP Diversity Plus: hDFCGF Assay (AID 2283061).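 Further: cells exposed to compound for 24 h before the read.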 Particulars: primary human foreskin fibroblasts. Put shortly: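 SRB-based viability read on primary human skin fibroblasts at 24 h: TCA fixation, 0.1% dye, 560 nm. Gain or loss of signal is fitted against the DMSO negative control.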
Read-out in experiment [2]: TIMP metallopeptidase inhibitor 1 (TIMP1), TIMP1 (gene 7076)
The experiment is described as follows: BSK_hDFCGF_TIMP1: BioMAP Diversity Plus: hDFCGF Assay for TIMP metallopeptidase inhibitor 1 (TIMP1) Biomarker Activity (AID 2283062). The settings on record: primary human foreskin fibroblasts; actives raise or lower the signal. Put shortly:
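Bidirectional curve fitting against DMSO baseline yielded this endpoint, based on ELISA detection of TIMP-1 in primary human foreskin fibroblasts exposed to compound for 24 h.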

Read-out in experiment [3]: Monokine induced gamma interferon (MIG), CXCL9 (gene 4283)
The experiment is described as follows: BSK_hDFCGF_MIG: BioMAP Diversity Plus: hDFCGF Assay for Monokine induced gamma interferon (MIG) Biomarker Activity (AID 2283063). The settings on record: primary human foreskin fibroblasts; actives raise or lower the signal. Put shortly: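 Endpoint derived by bidirectional fitting relative to DMSO; MIG quantified via ELISA in primary human foreskin fibroblasts harvested 24 h after dosing.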

Read-out in experiment [4]: Matrix Metallopeptidase 1 (MMP1), MMP1 (gene 4312)
The experiment is described as follows: BSK_hDFCGF_MMP1: BioMAP Diversity Plus: hDFCGF Assay for Matrix Metallopeptidase 1 (MMP1) Biomarker Activity (AID 2283064). Particulars: primary human foreskin fibroblasts; actives raise or lower the signal. In short, it runs like this: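 Primary human foreskin fibroblasts in the hDFCGF system were dosed with test chemical, and MMP1 was measured by ELISA 24 h later. Values come from bidirectional curve fitting against the DMSO baseline.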

Read-out in experiment [5]: Vascular cell adhesion molecule 1 (VCAM1), VCAM1 (gene 7412)
The experiment is described as follows: BSK_hDFCGF_VCAM1: BioMAP Diversity Plus: hDFCGF Assay for Vascular cell adhesion molecule 1 (VCAM1) Biomarker Activity (AID 2283065). The settings on record: primary human foreskin fibroblasts; actives raise or lower the signal. In short, it runs like this:
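Measured after 24 h chemical treatment of primary human skin fibroblasts, VCAM-1 was detected by ELISA and concentration-response analysed in both directions versus DMSO vehicle.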

Read-out in experiment [6]: Plasminogen activator inhibitor-1 (PAI1), SERPINE1 (gene 5054)
Description: BSK_hDFCGF_PAI1: BioMAP Diversity Plus: hDFCGF Assay for Plasminogen activator inhibitor-1 (PAI1) Biomarker Activity (AID 2283066). The settings on record: primary human foreskin fibroblasts; actives raise or lower the signal. In short, it runs like this:
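Human foreskin fibroblast primary cells, 24 h chemical exposure; PAI-1 measured by ELISA. Bidirectional fitting relative to DMSO; parallel cultures stained with SRB for total protein to flag overt cytotoxicity.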

Read-out in experiment [7]: Intercellular Adhesion Molecule 1 (ICAM1), ICAM1 (gene 3383)
Description: BSK_KF3CT_ICAM1: BioMAP Diversity Plus: KF3CT Assay for Intercellular Adhesion Molecule 1 (ICAM1) Biomarker Activity (AID 2283067). The settings on record: primary human keratinocytes with fibroblasts; actives raise or lower the signal. In short, it runs like this: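 Bidirectional curve fitting against a DMSO baseline was applied to ICAM-1 ELISA signal from primary human skin co-cultures harvested 24 h after treatment, with SRB staining of parallel wells for overt cytotoxicity.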

Read-out in experiment [8]: Interferon-gamma inducible Protein 10 (IP10), CXCL10 (gene 3627)
Description: BSK_KF3CT_IP10: BioMAP Diversity Plus: KF3CT Assay for Interferon-gamma inducible Protein 10 (IP10) Biomarker Activity (AID 2283068). The settings on record: primary human keratinocytes with fibroblasts; actives raise or lower the signal. In short, it runs like this: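 Human keratinocyte plus foreskin fibroblast primary co-culture exposed to test chemical for 24 h; IP-10 measured by ELISA. Concentration-response fitted bidirectionally against DMSO control as baseline.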

The nature of experiment [9]: BSK_KF3CT_SRB: Viability Assessment in the BioMAP Diversity Plus: KF3CT Assay (AID 2283069).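 Further: total protein by sulforhodamine B staining as a cytotoxicity measure; read 24 h after compound addition.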 The settings on record: primary human keratinocytes with fibroblasts. In short, it runs like this:
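Human primary keratinocyte plus foreskin fibroblast co-culture exposed to chemicals for 24 h. Total protein measured by 0.1% sulforhodamine B staining after 10% TCA fixation, read at 560 nm; bidirectional fitting versus DMSO baseline.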

Read-out in experiment [10]: Interleukin-1 alpha (IL1a), IL1A (gene 3552)
Description: BSK_KF3CT_IL1a: BioMAP Diversity Plus: KF3CT Assay for Interleukin-1 alpha (IL1a) Biomarker Activity (AID 2283070). The settings on record: primary human keratinocytes with fibroblasts; actives raise or lower the signal. Put shortly: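 Human keratinocyte plus foreskin fibroblast primary co-culture, sampled 24 h after chemical dosing. IL-1a measured by ELISA; responses fitted bidirectionally against DMSO baseline (negative control), so gain or loss of signal both count.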

Read-out in experiment [11]: TIMP metallopeptidase inhibitor 2 (TIMP2), TIMP2 (gene 7077)
Description: BSK_KF3CT_TIMP2: BioMAP Diversity Plus: KF3CT Assay for TIMP metallopeptidase inhibitor 2 (TIMP2) Biomarker Activity (AID 2283071). Particulars: primary human keratinocytes with fibroblasts; actives raise or lower the signal. Put shortly: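 Co-culture of human primary keratinocytes and foreskin fibroblasts, measured 24 h after chemical dosing. TIMP-2 quantified by ELISA and fitted in both directions relative to DMSO. Cytotoxicity checked in parallel cultures by SRB total-protein staining.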

Read-out in experiment [12]: C-C motif chemokine 2 (Homo sapiens) (UniProt P13500)
Description: BSK_KF3CT_MCP1: BioMAP Diversity Plus: KF3CT Assay for Monocyte Chemoattractant Protein 1 (MCP1/CCL2) Biomarker Activity (AID 2283073). The settings on record: primary human keratinocytes with fibroblasts; actives raise or lower the signal. In short, it runs like this: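 Biomarker MCP-1 is measured by ELISA in primary human keratinocytes co-cultured with foreskin fibroblasts, 24 h after chemical treatment; DMSO serves as the negative control and activity baseline.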

Read-out in experiment [13]: Matrix Metallopeptidase 9 (MMP9), MMP9 (gene 4318)
Description: BSK_KF3CT_MMP9: BioMAP Diversity Plus: KF3CT Assay for Matrix Metallopeptidase 9 (MMP9) Biomarker Activity (AID 2283074). The settings on record: primary human keratinocytes with fibroblasts; actives raise or lower the signal. In short, it runs like this:
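Keratinocyte plus foreskin fibroblast human primary skin co-culture was dosed with chemical and MMP-9 was quantified by ELISA 24 h later. Bidirectional curve fitting used DMSO as negative control and activity baseline.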

Read-out in experiment [14]: urokinase plasminogen activator (uPA), PLAU (gene 5328)
Description: BSK_KF3CT_uPA: BioMAP Diversity Plus: KF3CT Assay for urokinase plasminogen activator (uPA) Biomarker Activity (AID 2283075). Particulars: primary human keratinocytes with fibroblasts; actives raise or lower the signal. Put shortly:
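Human keratinocyte plus foreskin fibroblast primary co-culture exposed to chemical for 24 h. uPA levels were quantified by ELISA, and activity was fitted bidirectionally against a DMSO negative-control baseline.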

Read-out in another experiment: CD40, CD40 (gene 958)
Description: BSK_LPS_CD40: BioMAP Diversity Plus: LPS Assay for CD40 Biomarker Activity (AID 2283076). Particulars: primary human HUVEC with PBMC; actives raise or lower the signal. In short, it runs like this: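 Using a multiplexed primary human co-culture (umbilical vein endothelium plus PBMC), CD40 was read by ELISA 24 h after dosing, with cytotoxicity tracked by sulforhodamine B staining of parallel cultures and activity fitted bidirectionally versus DMSO.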

Read-out in experiment [15]: E-selectin (Homo sapiens) (UniProt P16581)
Description: BSK_LPS_Eselectin: BioMAP Diversity Plus: LPS Assay for Eselectin Biomarker Activity (AID 2283077). The settings on record: primary human HUVEC with PBMC; actives raise or lower the signal. In short, it runs like this: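 Dose chemical onto LPS-driven HUVEC/PBMC co-culture; after 24 h, run ELISA for E-selectin; fit up- and down-going responses relative to DMSO control.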

Read-out in experiment [16]: Interleukin-8 (IL8), CXCL8 (gene 3576)
The experiment is described as follows: BSK_LPS_IL8: BioMAP Diversity Plus: LPS Assay for Interleukin-8 (IL8) Biomarker Activity (AID 2283078). The settings on record: primary human HUVEC with PBMC; actives raise or lower the signal. Put shortly: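 In this LPS system, chemical-treated human umbilical vein endothelium/PBMC co-cultures were harvested at 24 h for IL-8 ELISA.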

A short description of experiment [17]: BSK_LPS_SRB: Viability Assessment in the BioMAP Diversity Plus: LPS Assay (AID 2283079).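 Further: total protein by sulforhodamine B absorbance as a cytotoxicity measure; measured one day after compound addition.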 The settings on record: primary human HUVEC with PBMC. Put shortly: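 Cytotoxicity endpoint in human endothelial–PBMC co-culture: 24 h exposure, then SRB (0.1%) staining, 560 nm read.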
Read-out in experiment [18]: Interleukin-1 alpha (IL1a), IL1A (gene 3552)
The experiment is described as follows: BSK_LPS_IL1a: BioMAP Diversity Plus: LPS Assay for Interleukin-1 alpha (IL1a) Biomarker Activity (AID 2283080). Particulars: primary human HUVEC with PBMC; actives raise or lower the signal. In short, it runs like this: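 Primary human HUVEC and PBMC co-culture stimulated with LPS is dosed and harvested at 24 h. Both increases and decreases in ELISA-measured IL-1a are scored relative to DMSO.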

Read-out in experiment [19]: Transforming growth factor beta 1 (TGFb1), TGFB1 (gene 7040)
Description: BSK_KF3CT_TGFb1: BioMAP Diversity Plus: KF3CT Assay for Transforming growth factor beta 1 (TGFb1) Biomarker Activity (AID 2283072). Particulars: primary human keratinocytes with fibroblasts; actives raise or lower the signal. In short, it runs like this: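 Human keratinocyte/foreskin fibroblast co-culture; TGF-b1 measured by ELISA 24 h after dosing, fitted bidirectionally versus DMSO. Cytotoxicity checked in parallel cultures by total protein (SRB staining, 560 nm).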

Calls of active or inactive are those of the source. How the source made its calls: active means hit-call score of the fitted dose curve at least 0.9, where 1 is the maximum; inactive means score below 0.9.

Sequence of E-selectin (Homo sapiens) (P16581 whole entry, looked up): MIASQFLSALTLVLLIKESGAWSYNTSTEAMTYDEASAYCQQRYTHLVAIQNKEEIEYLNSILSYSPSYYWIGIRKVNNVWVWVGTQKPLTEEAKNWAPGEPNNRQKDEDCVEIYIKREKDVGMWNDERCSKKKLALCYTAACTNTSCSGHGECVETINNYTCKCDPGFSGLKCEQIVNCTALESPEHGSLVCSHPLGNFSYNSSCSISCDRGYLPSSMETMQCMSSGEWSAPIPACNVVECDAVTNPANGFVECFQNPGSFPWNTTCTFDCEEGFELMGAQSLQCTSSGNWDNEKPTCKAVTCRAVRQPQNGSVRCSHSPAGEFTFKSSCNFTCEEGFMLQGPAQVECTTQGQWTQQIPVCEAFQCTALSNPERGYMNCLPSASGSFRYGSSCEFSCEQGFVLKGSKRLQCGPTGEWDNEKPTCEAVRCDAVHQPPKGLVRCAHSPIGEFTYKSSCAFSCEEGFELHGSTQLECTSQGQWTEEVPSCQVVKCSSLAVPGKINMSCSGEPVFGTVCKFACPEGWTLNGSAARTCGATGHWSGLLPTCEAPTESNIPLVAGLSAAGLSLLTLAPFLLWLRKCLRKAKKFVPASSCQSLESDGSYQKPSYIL

Regarding `OC1OC[C@@H](O)[C@H](O)[C@H]1O` (some centres undefined), the outcome in experiment [1], in [2], in experiment [3], in experiment [4], in experiment [5] and in [6] was inactive. For the same compound, the result in experiment [7], in experiment [8], in experiment [9], in experiment [10], in experiment [11] and in experiment [12] was inactive. Also, the outcome was “inactive” in experiment [13]; “inactive” in experiment [14]; “inactive” in the experiment with CD40, CD40 (gene 958); “inactive” in experiment [15]; “inactive” in [16]; “inactive” in [17]. Besides, the result in [18] was inactive.
As for `c1ccc2c(c1)c1cccc3ccc4cccc2c4c31`, the outcome in experiment [1], in experiment [2], in [3], in [4], in [5] and in experiment [6] was inactive. Further, the outcome in experiment [7], in experiment [8], in experiment [9], in experiment [11], in [12] and in experiment [13] was inactive. Further, the outcome was “inactive” in the experiment with CD40, CD40 (gene 958); “inactive” in [15]; “inactive” in experiment [16]; “inactive” in experiment [17]; “inactive” in [18]. For the same compound, the AC50 in experiment [10] is 0.016 µM (active); in experiment [19], 0.0518 µM (active); in experiment [14], 0.0439 µM (active).
Turning to `CNC[C@H](O)c1cccc(O)c1`, the outcome in [1], in [2], in [3], in [4], in experiment [5] and in [6] was inactive. Also, the result in experiment [7], in [8], in experiment [9], in [10], in experiment [11] and in [19] was inactive. In addition, the outcome is “inactive” in experiment [13]; “inactive” in [14]; “inactive” with CD40, CD40 (gene 958); “inactive” in experiment [15]; “inactive” in experiment [16]; “inactive” in [17]. Moreover, in experiment [18], the outcome was inactive. Also, the AC50 in experiment [12] is 0.0741 µM (active).

A word on the AC50: it is the midpoint of the concentration-response curve, whichever way the signal moves.
